Activity calls are given as the source filed them. How the source made its calls: active means hit-call score of the fitted dose curve at least 0.9, where 1 is the maximum; inactive means score below 0.9.
What follows are compounds tested on Monokine induced gamma interferon (MIG), CXCL9 (gene 4283) (assay: BSK_BE3C_MIG: BioMAP Diversity Plus: BE3C Assay for Monokine induced gamma interferon (MIG) Biomarker Activity (AID 2283035)). Conditions: primary human bronchial epithelial cells; actives raise or lower the signal.
Description: BSK_BE3C is a cell-based, multiplexed-readout assay that uses bronchial epithelial cell, a human lung primary cell, with measurements taken at 24 hours after chemical dosing in a 96-well plate.BSK_BE3C_MIG is an assay component measured in the BSK_BE3C assay. It measures MIG antibody related to regulation of gene expression using ELISA technology.Data from the assay component BSK_BE3C_MIG was analyzed into 1 assay endpoint. This assay endpoint, BSK_BE3C_MIG, was analyzed with bidirectional fitting relative to DMSO as the negative control and baseline of activity. Using a type of binding reporter, gain or loss-of-signal activity can be used to understand changes in the signaling as they relate to the gene CXCL9. Furthermore, this assay endpoint can be referred to as a primary readout, because this assay has produced multiple assay endpoints where this one serves a signaling function. To generalize the intended target to other relatable targets, this assay endpoint is annotated to the cytokine intended target family, where the subfamily is chemotactic factor.
The levels of cell surface (or secreted, indicated by the prefix "s") biomarker endpoints were measured by ELISA. Overt cytotoxicity to cells in confluent adherent cultures (all systems other than the BT system) was assessed by measuring total protein levels using sulforhodamine B (SRB) staining in parallel cultures at the time of biomarker measurements, indicated as SRB endpoints. For proliferation assays for adherent cell types, individual cell types are cultured at sub-confluence and relative cell numbers quantified by SRB staining at time points optimized for each system (48 h: 3C and CASM3C systems; 72 h: BT and HDF3CGF systems; 96 h: SAg system). SRB was performed by staining cells with 0.1% SRB after fixation with 10% TCA and reading wells at 560 nm.Viability and proliferation of PBMC (T cells) was quantified by Alamar Blue reduction for the SAg and BT systems. For PBMC viability (referred to as PBMC Cytotoxicity within the assay endpoint names), cells were plated (75,000/well in a 96-well plate) and then chemical samples added for 1 h before addition of activators, SEB and TSST-1 (20 ng/mL final concentration each). Cells were incubated for 90 h. Then, Alamar Blue (20 uL/well) (Invitrogen, Cat DAL1100) was added for 6 h, and the plates were read with a fluorescence microplate reader at 546/580 nm (excitation/emission). For PBMC proliferation, cells were plated and activated as above but incubated for only 16 h prior to addition of Alamar Blue. Plates were read after 6 h.

SMILES | outcome | AC50
Clc1ccccc1Cl | inactive | 
OCCCBr | inactive | 
c1ccc2c(c1)oc1ccccc12 | inactive | 
Oc1ccccc1Cl | inactive | 
CN(C)[C@@H]1C(=O)C(C(N)=O)=C(O)[C@@]2(O)C(=O)C3=C(O)c4c(O)cccc4[C@@](C)(O)[C@H]3C[C@@H]12 | inactive | 
Nc1ccc(Cl)cc1N | inactive | 
Cc1cc(N=Nc2ccccc2C)ccc1N | inactive | 
CCC[CH2][Sn]([Cl])([CH2]CCC)[CH2]CCC |  | 0.162 µM (active)
C1=Cc2cccc3cccc1c23 | inactive | 
[O-][Cl+]O | inactive | 
CCCCOC(=O)c1ccccc1C(=O)OCc1ccccc1 | inactive | 
c1ccc(NNc2ccccc2)cc1 | inactive | 
CC(C)N(Cc1ccccc1)C(=O)C(C)(C)C | inactive | 
Oc1ccc2ccc3cccc4ccc1c2c34 |  | 31.2 µM (active)
COC(=O)Nc1nc2ccccc2[nH]1 | inactive | 
O=C(Oc1ccc(Br)cc1)N1CCN2CCC1CC2 | inactive | 
N#CC(Br)(Br)C(N)=O | inactive | 
Brc1ccc(Oc2ccccc2)cc1 | inactive | 
Clc1ccc(Cl)c(Cl)c1 | inactive | 
CC(C)(O)c1cnn2c(-c3ccc(F)c(-c4c(F)cccc4C#N)c3)cnc2n1 |  | 36.9 µM (active)

SMILES | outcome | AC50
C=CCc1ccc2c(c1)OCO2 | inactive | 
Clc1ccc(C(c2ccc(Cl)cc2)C(Cl)(Cl)Cl)cc1 | inactive | 
COC(=O)c1ccccc1N | inactive | 
CN(C)C(=O)Nc1ccc(Cl)cc1 | inactive | 
OCCOCCO | inactive | 
c1ccc(N=Nc2ccccc2)cc1 | inactive | 
O=P(OCCCl)(OCCCl)OCCCl | inactive | 
CC(C)(OOC(C)(C)c1ccccc1)c1ccccc1 | inactive | 
ClCCOCCCl | inactive | 
CCCCCCCCCCCCCN1CC(C)OC(C)C1 (stereo not given) | inactive | 
Cn1cc(-c2ccccc2)c(=O)c(-c2cccc(C(F)(F)F)c2)c1 | inactive | 
OCCCl | inactive | 
CCCCCCCCn1sccc1=O |  | 13.6 µM (active)
CC(O)CCO (stereo not given) | inactive | 
N#CC(Br)Br | inactive | 
CC(C)(C)OOC(=O)c1ccccc1 | inactive | 
Nc1ccc(Cc2ccc(N)cc2)cc1 | inactive | 
CCCCC(CC)COC(=O)c1ccc(C(=O)OCC(CC)CCCC)c(C(=O)OCC(CC)CCCC)c1 (stereo not given) | inactive | 
ClC1=C(Cl)C2(Cl)C3C(Cl)C=CC3C1(Cl)C2(Cl)Cl (stereo not given) |  | 31.3 µM (active)
[As]#[In] | inactive | 

From PubChem BioAssay (EPA / NIEHS)
